In PubChem BioAssay (NCI) one finds growth data, which are given here for 13 compounds.

Each structure is given as a SMILES string. The panel holds about 83,000 compounds, 20% with a hit somewhere; the sample as a whole holds those more often.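 Method: cells in 96-well plates; compound added at one concentration; 48 h incubation; percent growth measured; values under 10 scored active.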 Active and inactive are the calls of the source.

This assay relates to OVCAR-3 ovarian. Put plainly: NCI-60 one-dose screen, 48 h (100 = growth as untreated, 0 = no growth, -100 = all killed). Conditions: 10 µM unless noted.
Turning to `O=S(=O)(NCCNc1nccc(-n2cnc3ccccc32)n1)c1ccc(Br)cc1`, the growth was 103% (inactive).

As to `NS(=O)(=O)c1ccc(Nc2nc(N/N=C/c3ccccn3)nc(Nc3ccccc3)n2)cc1`, the growth was -15.8% (active).

As for `NC(N)=Nc1ccc(Oc2cccc(Nc3ccc(Br)c(C(F)(F)F)c3)c2)cc1`, the growth was 13.7% (inactive).

With `O=c1[nH]c2ccccc2cc1CSc1ccccc1Nc1nccc(-c2ccc(Cl)cc2)n1`, the growth is 101% (inactive).

Take `COc1ccccc1C(=O)Nc1cccc2c1C(=O)C(=O)C=C2`: the growth is 13.1% (inactive).

Take `CCO/C=N/C1=C(C#N)C(c2ccc(F)cc2)c2sc3c(C)cccc3c2O1` (stereo not drawn): the growth is -6.49% (active).

On to `O=C(NNc1nc2cc(F)ccc2n2c(CN3CCCC3)ccc12)c1cnccn1`, for which the growth is 4.58% (active).

For the compound `COc1cc(-c2nn(C(C)(C)C)cc2-c2ccnc(NCCCNS(=O)(=O)c3ccccc3)n2)ccc1Cl`, the growth is 93.1% (inactive).

Regarding `O=C(NCc1ncc[nH]1)c1ccc(-c2nc3ccc4[nH]ncc4c3c3c2CCCC3)cc1`, the growth is 3.38% (active).

As for `O=C(NNc1nc2cc(F)ccc2n2c(CO)ccc12)c1cnccn1`, the growth was 33.4% (inactive).

Turning to `O=[N+]([O-])c1cc(/C=N/Nc2nc(N/N=C/c3ccc(Cl)c([N+](=O)[O-])c3)nc(N3CCCCC3)n2)ccc1Cl`, the growth was -7.45% (active).

For `COc1c(N2CC3CCCNC3C2)c(F)cc2c(=O)c(C(=O)N/N=C/c3ccccc3)cn(C3CC3)c12` (stereo not drawn), the growth is 102% (inactive).

Take `O=C(CNc1nc(-c2cccc([N+](=O)[O-])c2)cs1)Nc1cccc(Cl)c1`: the growth is 116% (inactive).
